Only some compounds are listed: those with a hit (about 19% of all), similar ones and a draw of the others.
ELG1 DNA repair: qHTS screen for small molecules that inhibit ELG1-dependent DNA repair in human embryonic kidney (HEK293T) cells expressing luciferase-tagged ELG1 | Potency, µM (top dose mostly 46.1 µM), without a hit: at the highest dose activity change, negative = inhibition, hits mostly inhibitors | actives 2.3% (n = 330,000) | AID 504467, 2011 | HEK293T ELG1-luciferase reporter, luminescence, 16 h; DNA damage induced by 5-fluorouridine; also: potency is read from the fitted curve at half-maximal effect; nearly all actives have a fitted effect of over 55% in size
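HEK293T cells expressing luciferase-tagged ELG1 (2,000/well) received 5-Fluorouridine plus compound or DMSO for 16 hr at 37 °C. Luciferase was read by ONE-Glo luminescence after 30 min at room temperature.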
TDP1 cell CPT: qHTS for Inhibitors of human tyrosyl-DNA phosphodiesterase 1 (TDP1): qHTS in cells in presence of CPT | actives 12% (n = 420,000) | Potency, µM (titrated, usually from 46.2 µM), for inactives: at the top dose activity change, negative = growth inhibition, most hits filed as inhibitors | chicken DT40 Tdp1-/-;hTDP1 cells + 20 nM CPT, ATP luminescence, 48 h; also: potency is read from the fitted curve at half-maximal effect; nearly all actives have a fitted effect of over 55% in size
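Chicken DT40 Tdp1-/- cells stably complemented with human TDP1 were seeded at 400 cells/well in medium containing 20 nM camptothecin, exposed to pin-transferred compounds, and grown at 37 °C for at least 48 hr. Viability was read as ATP luminescence.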
IL-1B inflam inh: qHTS for Inhibitors of Inflammasome Signaling: IL-1-beta AlphaLISA Primary Screen; THP-1 LPS/ATP IL-1B secretion, AlphaLISA, 16 h; active compounds read low; activity change, % at 57.5 µM; actives 4.7% (n = 360,000); AID 743279, 2014; in the data active = activity change below about -50%; inconclusive = mostly about -30% to -49%
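THP-1 cells pretreated 1 hr with compounds (up to 57.5 uM final), then stimulated with LPS (250 ng/mL final) plus ATP (1.25 mM final); secreted IL-1B measured by AlphaLISA after 16 hr, decreased signal indicating inhibition.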
TDP1 cell noCPT: qHTS for Inhibitors of human tyrosyl-DNA phosphodiesterase 1 (TDP1): qHTS in cells in absence of CPT; DT40 Tdp1-/- hTDP1 cells, no CPT, ATP luminescence, 48 h; Potency, µM (highest dose often 46.2 µM), without a hit: top-dose activity change, negative = growth inhibition, usual class: inhibitors; actives 15% (n = 420,000); AID 686978, 2013; also: potency is read from the fitted curve at half-maximal effect; nearly all actives have a fitted effect of over 55% in size
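Growth of hTDP1-complemented DT40 Tdp1-knockout cells is measured by ATP luminescence after at least 48 hr compound exposure at 37 °C, with DMSO substituting for the 20 nM CPT used in the parallel screen.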
HT1080 IDH1KD tx: qHTS for induction of synthetic lethality in tumor cells producing 2HG: qHTS for the HT-1080-IDH1KD cell line | Potency, µM (highest dose often 46.1 µM), without a hit: top-dose activity, negative = toxicity, actives largely listed as cytotoxic | actives 2% (n = 360,000) | HT-1080 IDH1 knockdown viability, ATP luminescence, 48 h | AID 686971, 2013;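 also: potency is read from the fitted curve at half-maximal effect; 0% = DMSO wells and -100% = cell-free medium wells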
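IDH1KD HT-1080 cells, 750/well, RPMI + 5% FBS; compound pinned after 2 h settling; 48 h, 37 °C; CellTiter-Glo luminescence; % activity normalised to DMSO and no-cell wells; curves fitted, classed by r2 and efficacy.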
HT1080-NT tox: qHTS for induction of synthetic lethality in tumor cells producing 2HG: qHTS for the HT-1080-NT fibrosarcoma cell line | Potency, µM (series often up to 46.1 µM), without a hit: top-dose activity, negative = less viability, hits mostly cytotoxic | HT-1080-NT fibrosarcoma viability, CellTiter-Glo ATP luminescence, 48 h | actives 1.6% (n = 360,000);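 also: NT is the 2HG producing partner of a matched IDH1 knockdown line; potency is read from the fitted curve at half-maximal effect; 0% = DMSO-treated cells and -100% = media-only wells without cells; nearly all actives have a fitted effect of over 55% in size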
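750 cells/well, RPMI + 5% FBS; 2 h settle, compound pin-transfer, 48 h at 37 degrees C. CellTiter-Glo 10 min RT, luminescence. Normalized to DMSO and media-only wells.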
An asterisk follows results filed as active; ? = inconclusive; / = no result given; ! = not active in a repeat; [ ] = another dose, or the depositor's remark. Unless noted, calls follow the shape of the dose curve; as a rule, active = well fitted curve in the direction sought with a large enough effect; inconclusive = small, poorly fitted or top-dose-only effect, or another doubt; inactive = no such curve, though single readings can be large; an effect the other way counts as inactive or inconclusive. Unless noted, % is scaled to controls: 0 for no effect and ±100 for the full control effect.

SMILES | ELG1 DNA repair | TDP1 cell CPT | IL-1B inflam inh | TDP1 cell noCPT | HT1080 IDH1KD tx | HT1080-NT tox
CCCCNC(=O)C1(C)CCN1C(=O)c1cc(-c2ccccc2)cs1 (stereo unspecified) | / | ? | 45.4 | ? | -0.1% | -17.6%
CCOc1cc(NC(=S)NC)c(OCC)cc1NC(=O)c1ccco1 | ? | -6.2% | -5.9 | -7.0% | 4.3% | 10.0%
COCCN(Cc1ccccc1)C(=O)c1cccc(S(=O)(=O)N(C)c2c(C)n(C)n(-c3ccccc3)c2=O)c1 | -0.2% | ? | -11.9 | -23.5% | 0.1% | 4.9%
COCC(=O)Nc1nc2ccccc2s1 | / | -0.2% | 10.1 | -12.2% | -1.9% | -1.9%
CCCCc1c(-c2ccc(F)cc2F)ncn1CCc1ccccc1OC | / | 23.1µM* | -70.9* | 25.9µM* | ? | ?
CCC(C)c1ccc(NC(=O)N2CCN(C(=O)C3CCCO3)CC2)cc1 (stereo unspecified) | 1.7% | 11.3% | 0.0 | -1.3% | 4.5% | 4.2%
COc1ccccc1NS(=O)(=O)c1ccc(C)c(NC(=O)c2ccc(S(=O)(=O)N3CCCCCC3)cc2)c1 | ? | ? | -3.4 | 20.6µM* | -2.5% | -8.6%
CCOC(=O)c1nn(-c2ccc(C)cc2)c(=O)cc1OCC(=O)N1CCN(c2ccccc2)CC1 | -2.3% | -25.8% | -6.0 | -20.8% | -4.8% | -4.2%
Cc1ccc(C)c(Cn2c(=O)cc(C)c3c(C)nn(-c4cccc(F)c4)c32)c1 | / | 10.7% | / | 1.0% | / | /
COc1ccccc1CNC(=O)c1oc2ccc3c(c2c1C)C(=O)CC(C)(C)O3 | / | ? | / | 16.4µM* | / | /
CC(=O)Nc1nc(C)c(-c2csc(Nc3ccccn3)n2)s1 | ? | 10.3µM* | -78.9*! | 13µM* | ? | -28.4%
CCOC(=O)N1CCN(S(=O)(=O)c2ccc(C(=O)Nc3sc4c(c3C(=O)OC)CCN(C)C4)cc2)CC1 | 0.0% | ? | -99.9* | ? | ? | 18.4µM*
O=C(N/N=C/c1cc2cc3c(cc2nc1Cl)OCO3)c1ccncc1 | ? | 17.1% | -16.4 | -2.5% | 5.3% | -5.1%
COc1ccc(NS(=O)(=O)N2CCCCC2)cc1 | / | -18.9% | 6.0 | -3.8% | 7.7% | 2.3%
COc1ccc(COc2cc(-c3cccc(OC)c3)nc3ccc(NC(=O)c4ccc(Cl)cc4)cc23)cc1 | ? | ? | 103.6 | 16.4µM* | ? | ?
CCOC(=O)N(C)[C@H]1C[C@H]2c3[nH]c4ccccc4c3CCN2C[C@H]1[C@H](C)O | / | ? | 0.0 | ? | -12.3% | -8.2%
CC(=O)NCc1nnc2c3ccccc3c(-c3ccccc3)nn12 | ? | -33.4% | 9.2 | 7.1% | -13.3% | -8.0%
COc1cc(CN2C(=S)NC(C)(C)CC2(C)O)cc(OC)c1 (stereo unspecified) | -1.1% | 1.2% | 12.9 | -5.8% | 14.0% | -0.1%
Cc1ccccc1-c1cc(Nc2ccccc2)ncn1 | / | -24.0% | / | -18.1% | / | /
COc1ccccc1Cn1c(=S)[nH]c2cc(C(=O)NCCCN3CCOCC3)ccc2c1=O | -0.7% | ? | 44.2 | ? | ? | 16.4µM*
COc1ccc(CCNS(=O)(=O)c2ccc(Br)cc2)cc1 | -1.9% | 25.6% | -6.2 | 2.4% | -1.3% | 5.7%
Cc1ccc(S(=O)(=O)Nc2ccc(-c3cn4ccc(C)cc4n3)cc2)cc1 | -29.5% | ? | -11.9 | 14.6µM* | -3.0% | -15.7%
O=C(CN1C(=O)CSc2ccc(S(=O)(=O)N3CCOCC3)cc21)NCCCN1CCCCC1 | ? | 5.3% | 11.7 | 12.7% | 7.3% | 5.0%
O=C(Nc1ccncc1)c1ccc2ccccc2c1 | ? | ? | -60.7* | 13µM* | -7.2% | -9.4%
CCCOc1ccc(C(=O)Nc2ccc(Cl)c(-c3nc4ncccc4o3)c2)cc1 | / | 23.1µM* | / | 10.3µM* | / | /
SMILES | ELG1 DNA repair | TDP1 cell CPT | IL-1B inflam inh | TDP1 cell noCPT | HT1080 IDH1KD tx | HT1080-NT tox
OC[C@@H]1[C@@H](c2ccc(Cl)cc2)C(c2ccccc2)=NN1c1ccccc1 | 14.5% | ? | ? | 16.4µM* | ? | ?
CCOc1cc(C(=O)OC(C(=O)NC(=O)NC)c2ccccc2)ccc1OCC(=O)N1CCOCC1 (stereo unspecified) | ? | 18.4µM* | 14.3 | 18.4µM* | 7.5% | 0.6%
Cc1ccc2c(c1)C(c1ccc(N3CCOCC3)cc1)=NNC(c1cccs1)=N2 | 1.9% | ? | ? | ? | -13.4% | -6.8%
CC1CCN(S(=O)(=O)c2ccc3nc(N4CCN(c5ccc(F)cc5)CC4)ccc3c2)CC1 | / | -1.6% | / | -22.8% | / | /
Cc1onc(-c2ccccc2)c1C(=O)Nc1ccccc1N1CCOCC1 | -3.0% | ? | 18.5 | ? | 0.6% | -0.4%
Cc1nn2c(-c3cccc(NC(=O)c4ccco4)c3)nnc2c2ccccc12 | ? | 20.6µM* | ? | 20.6µM* | -1.8% | -0.3%
COc1cc(C(=O)Nc2ccc(Nc3ccccc3)cc2)cc(OC)c1OC | ? | ? | -56.1* | ? | -25.7% | -23.6%
CCOC(=O)c1c(NC(=O)c2ccc(S(=O)(=O)N(C)C3CCCCC3)cc2)sc2c1CCN(C(C)C)C2 | / | 11.6µM* | / | 7.31µM* | / | /
COc1ccccc1NS(=O)(=O)c1cccc(NC(=O)NCCCl)c1 | ? | 20.6µM* | 0.0 | ? | 2.2% | 19.4%
CCCN(C(=O)C1CCN(S(=O)(=O)c2c(C)noc2/C=C/c2ccc(C)cc2)CC1)c1ccccc1F | / | ? | / | 23.1µM* | / | /
CC(=O)Nc1cc(N=Cc2ccc(O)cc2O)c(Cl)cc1Cl | -0.8% | ? | -101.7* | ? | 18.4µM* | ?
CCc1ccccc1NC(=O)CN1CCN(CC(=O)Nc2ccc3c(c2)OC2(CCCCC2)O3)CC1 | / | 18.4µM* | -14.8 | 4.11µM* | -5.5% | -3.2%
COc1cccc(Cn2c(=O)c(C)nc3cnc(N4CCOCC4)nc32)c1 | / | 9.8% | / | -14.1% | / | /
CCOc1cc(NC(=O)c2ccco2)c(OCC)cc1NC(=O)c1cc(OC)c(OC)c(OC)c1 | ? | ? | -7.7 | ? | ? | -23.9%
Cc1nn(CC(=O)Nc2ccc(S(=O)(=O)N(C)C)cc2)c(C)c1[N+](=O)[O-] | 7.5% | 6.1% | -5.5 | -28.6% | 5.5% | 0.9%

High-throughput results as filed in PubChem BioAssay.
